# Results published in the supplement of paper PMC10646978.
# ± gives the standard deviation.
# Columns and labels:
# Details in all cases: modulator concentration 10 µM
# [1] = system: RAW-Dual (murine macrophage reporter line); experiment: NF-kB reporter (SEAP) activity fold change vs agonist alone; higher = enhanced NF-kB activity
# Method in brief: (§1)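 Overnight stimulation with a PRR agonist followed pre-incubation for 1 hour at 37 °C with compound at 10 μM final. This was done in RAW-Dual murine macrophage reporter cells seeded at 50 000 per well in 384-well plates. NF-κB (SEAP, QUANTI-Blue absorbance at 620 nm) and IRF (Lucia luciferase, QUANTI-Luc luminescence) were read from the supernatant. Each reporter's fold change relative to the mean agonist-only control on the same plate was averaged over replicate plates.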
# [2] = system: RAW-Dual (murine macrophage reporter line); experiment: IRF reporter (Lucia luciferase) activity fold change vs agonist alone; higher = enhanced IRF activity
# Method in brief: as §1
# [3] = system: RAW-Dual (murine macrophage reporter line); experiment: viability score (confluency relative to resting cells, overnight) (fraction); higher = more viable, active = viable (0.7 or more)
# Method in brief: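 RAW-Dual macrophages in 384-well plates were incubated overnight with compound, final concentration 10 μM. Confluency images from IncuCyte were processed in IncuCyte software into two masks covering all imaged wells. The viability score is each well's confluency relative to resting cells, and a compound met the cutoff when both masks exceeded 70% of resting cells.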
# [4] = agonist: CpG ODN 1826 0.5 ug/mL
SMILES,"NF-kB reporter [1, 4]",NF-kB reporter ([1]; agonist: LPS 0.1 ug/mL),NF-kB reporter ([1]; agonist: MPLA […]),IRF reporter ([2]; agonist: 3'3'-cGAMP 10 ug/mL),IRF reporter ([2]; agonist: LPS 0.1 ug/mL),IRF reporter ([2]; agonist: MPLA […]),viability score [3]
O=c1ncnc2[nH][nH]cc1-2,0.832 ± 0.071,0.865 ± 0.043,1.13 ± 0.13,0.979 ± 0.059,1.17 ± 0.07,1.31 ± 0.15,1.02 (active)
Oc1ccc2ccccc2c1SSc1c(O)ccc2ccccc12,0.639 ± 0.15,0.993 ± 0.14,1.18 ± 0.15,0.09 ± 0.0053,0.919 ± 0.1,0.908 ± 0.096,0.963 (active)
CCOC(=O)CC(C)(O)P(=O)(OCC)OCC (configuration not stated),1.01 ± 0.066,1.08 ± 0.068,0.955 ± 0.069,1.04 ± 0.035,1.44 ± 0.2,1.18 ± 0.12,1 (active)
O=S(=O)(NCCn1ccn2nccc12)c1ccccc1Br,0.86 ± 0.053,0.904 ± 0.091,1.02 ± 0.065,0.989 ± 0.049,1.14 ± 0.18,1.23 ± 0.34,0.983 (active)
CCC(C)C(=O)OC1CC(C)C=C2C=CC(C)C(CCC3CC(O)CC(=O)O3)C21 (configuration not stated),1.33 ± 0.32,1 ± 0.061,1.06 ± 0.13,0.919 ± 0.031,1.19 ± 0.19,1.1 ± 0.16,1 (active)
CCN1C(=O)C(=Cc2c[nH]c3ccccc23)SC1=S,0.67 ± 0.075,0.994 ± 0.081,0.868 ± 0.033,0.813 ± 0.16,1.02 ± 0.084,1.36 ± 0.18,0.804 (active)
COc1ccc(-c2csc(NC(=O)CCc3ccccc3)c2C(=O)O)cc1,0.697 ± 0.1,0.809 ± 0.072,1.04 ± 0.15,0.957 ± 0.046,1.51 ± 0.12,1.63 ± 0.14,1.02 (active)
NC(=O)c1ncn([C@@H]2O[C@H](CO)[C@@H](O)[C@H]2O)n1,0.766 ± 0.17,1.07 ± 0.14,0.86 ± 0.084,1.16 ± 0.05,1.66 ± 0.22,1.77 ± 0.18,0.986 (active)
COC(=O)C1=C(C)NC(C)=C(C(=O)OC(C)(C)CN(C)CCC(c2ccccc2)c2ccccc2)C1c1cccc([N+](=O)[O-])c1.Cl (configuration not stated),0.167 ± 0.023,0.807 ± 0.17,1.98 ± 1,0.132 ± 0.0065,1.69 ± 0.37,2.85 ± 0.23,0.96 (active)
Nc1nc(Cl)nc2c1ncn2[C@H]1C[C@H](O)[C@@H](CO)O1,1.91 ± 0.4,1.39 ± 0.11,1.65 ± 0.12,0.723 ± 0.055,1.09 ± 0.096,1.08 ± 0.22,0.244 (inactive)
CC(=O)c1cc(Cl)ccc1OC(=O)c1ccccc1Cl,0.767 ± 0.07,0.803 ± 0.051,0.757 ± 0.062,0.543 ± 0.025,1.63 ± 0.12,1.8 ± 0.24,0.987 (active)
COC1(c2ccc(Cl)cc2)OC(=O)c2ccccc21 (configuration not stated),0.805 ± 0.1,0.974 ± 0.052,1.07 ± 0.093,0.9 ± 0.052,1.06 ± 0.073,1.13 ± 0.16,0.992 (active)
Nc1nc(N)c2nc(-c3ccccc3)c(N)nc2n1,0.861 ± 0.15,1.03 ± 0.17,0.891 ± 0.056,0.56 ± 0.017,1.17 ± 0.27,1.18 ± 0.18,0.92 (active)
C=C1C(=O)O[C@@H]2[C@H]3O[C@]3(C)CC/C=C(\C)CC[C@@H]12 [Prestw-550],0.314 ± 0.019,0.312 ± 0.036,0.108 ± 0.0071,0.0909 ± 0.0037,0.0437 ± 0.0043,0.0367 ± 0.005,0.495 (inactive)
O=C(Nc1ccc(F)c([N+](=O)[O-])c1)c1cccs1,1.07 ± 0.072,1.2 ± 0.098,1.11 ± 0.067,0.964 ± 0.037,1.61 ± 0.14,1.37 ± 0.13,0.975 (active)
COc1cccc2c1C(=O)c1c(O)c3c(c(O)c1C2=O)C[C@@](O)(C(=O)CO)C[C@@H]3O[C@H]1C[C@H](N)[C@H](O)[C@H](C)O1 [Prestw-438],0.123 ± 0.007,0.0747 ± 0.019,0.112 ± 0.0071,0.03 ± 0.0031,0.0425 ± 0.0034,0.0335 ± 0.0064,0.114 (inactive)
COc1ccc(C(O)CN2CCN(c3cccc(C)c3C)CC2)cc1OC (configuration not stated),0.724 ± 0.18,0.928 ± 0.095,0.95 ± 0.06,0.956 ± 0.054,0.873 ± 0.16,1.04 ± 0.12,0.997 (active)
Cc1ncsc1C(=O)N1CC(OCC(F)(F)F)C1,0.974 ± 0.11,0.996 ± 0.08,1.01 ± 0.095,1.08 ± 0.11,1.01 ± 0.09,0.999 ± 0.25,1 (active)
COc1cccc2cc(C(=O)NCc3nn(C4CCCC4)c(=O)c4ccccc34)oc12,0.976 ± 0.053,1.1 ± 0.086,0.846 ± 0.096,0.827 ± 0.062,1.2 ± 0.24,0.848 ± 0.39,1.02 (active)
Cc1cc(Nc2cc(N3CCN(C)CC3)nc(Sc3ccc(NC(=O)C4CC4)cc3)n2)n[nH]1,0.0769 ± 0.0068,0.142 ± 0.0072,0.23 ± 0.021,0.136 ± 0.011,0.537 ± 0.041,0.451 ± 0.06,0.91 (active)
O=C(O)CCCNCP(=O)(O)CCc1ccccc1,0.97 ± 0.099,0.91 ± 0.093,0.881 ± 0.083,0.964 ± 0.048,0.989 ± 0.14,0.963 ± 0.19,1.03 (active)
Cc1cc2c(cc1S(N)(=O)=O)S(=O)(=O)CCC2,1.02 ± 0.094,1.03 ± 0.085,0.997 ± 0.022,1 ± 0.11,0.95 ± 0.044,0.891 ± 0.14,1 (active)
O=C(CCCn1nc(-c2ccc(F)cc2)ccc1=O)Nc1ccc(C(F)(F)F)cc1,0.89 ± 0.097,0.97 ± 0.055,1.05 ± 0.038,0.346 ± 0.038,1.01 ± 0.041,0.748 ± 0.15,0.99 (active)
O=C(NC1CCN(CCCCC2(C(=O)NCC(F)(F)F)c3ccccc3-c3ccccc32)CC1)c1ccccc1-c1ccc(C(F)(F)F)cc1,0.881 ± 0.043,0.952 ± 0.12,1.08 ± 0.062,0.983 ± 0.045,1.46 ± 0.33,1.44 ± 0.53,0.968 (active)
CCCCSc1nnc2c(n1)OC(c1cccc(C)n1)Nc1ccc(Br)cc1-2 (configuration not stated),0.922 ± 0.073,1.05 ± 0.07,0.97 ± 0.045,0.985 ± 0.14,1.02 ± 0.068,0.921 ± 0.11,1 (active)
CC(C)(C)c1cc(CCC(=O)NN)cc(C(C)(C)C)c1O,0.8 ± 0.066,0.816 ± 0.06,0.926 ± 0.096,0.519 ± 0.022,1.15 ± 0.12,1.24 ± 0.2,1.02 (active)
